According to PubChem BioAssay (Tox21):
Values joined by “and” are separate entries in the source; they are usually repeats but may differ in a detail not shown here. Equal entries are not always repeated. Results filed as inconclusive are left out. More than one record can exist for a structure, and the calls need not agree. Active and inactive are the calls of the source. Unless noted, calls come from the whole dose curve; as a rule, active = well fitted curve in the direction sought with a large enough effect in the repeat runs; inconclusive = weak or mixed curves; inactive = no such curve, though single readings can be large; an effect the other way counts as inactive or inconclusive.

Key:
[1] = qHTS assay to identify small molecule agonists of H2AX (AID 1224845; active = well fitted activation curve with a large enough effect in the signal ratio in the repeat runs, not every such curve was filed as active; the % refers to the signal ratio; note: potency is the fitted concentration of half-maximal effect)
Summary of the method: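 Phospho-H2AX Ser139 measured by HTRF (ex 320 nm; em 665 and 620 nm) after 24 hr antibody incubation. Compounds, 15 concentrations, 0.76% DMSO, were applied to CHO-K1 cells for 3hr at 37C before lysis.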

[2] = qHTS assay to identify small molecule agonists of the hypoxia (HIF-1) signaling pathway (AID 1224846; active = well fitted activation curve with a large enough effect in the signal ratio in the repeat runs, not every such curve was filed as active; the % refers to the signal ratio)
Summary of the method: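 Hypoxia-pathway activation was scored as increased beta-lactamase from an HRE-controlled reporter in ME-180 cells; plated at 2,000 cells per well with 0.5% dialyzed FBS, they were exposed 17 hrs to compounds and then given CCF4-AM.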

[3] = qHTS assay to identify small molecule agonists of H2AX - cell viability counter screen (AID 1224847; calls by dose curve; note: nearly all actives have a fitted effect of over 30% in size; note: potency is the fitted concentration of half-maximal effect)
Summary of the method: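 Wild-type CHO-K1 cells (10% FBS medium) were plated overnight at 37C, exposed to compounds at 15 concentrations for 3 hr at 37C (0.76% DMSO final), and viability was read as CellTiter-Glo luminescence after 30 min at room temperature.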

[4] = qHTS assay to identify small molecule antagonists of the estrogen related receptor (ERR) signaling pathway from Tox21 library (AID 1224848); note: nearly all actives have a fitted effect of over 50% in size
Summary of the method: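 Reading was by luminescence 30 min after ONE-Glo addition. Before that, ERR cells at 2,000 per well had rested 6 h at 37 C/5% CO2 and then received pin-tooled compounds in DMSO for 18 h at 37 C.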

[5] = qHTS assay to identify small molecule agonists of the estrogen related receptor (ERR) signaling pathway from Tox21 library (AID 1224849; calls by dose curve; note: nearly all actives have a fitted effect of over 15% in size); settings: ERR reporter cell line, ONE-Glo luciferase, 18 h
Summary of the method: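 Six hours post-seeding at 37 C/5% CO2, ERR cells receive DMSO-solubilised compounds; after 18 h at 37 C, ONE-Glo reagent is applied and luminescence recorded.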

[6] = qHTS RealTime-Glo MT Cell Viability Assay in HepG2 cells - 24 hour (AID 1224867); note: nearly all actives have a fitted effect of over 50% in size; note: potency is the fitted concentration of half-maximal effect
Summary of the method: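 Luminescence read-out: viable HepG2 cells reduce a prosubstrate to a NanoLuc substrate, giving a signal proportional to live cell number. Reads taken at 0, 8, 16, 24, 32 and 40 h of compound exposure at 37 C.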

[7] = qHTS RealTime-Glo MT Cell Viability Assay in HEK293 cells - 32 hour (AID 1224868); note: nearly all actives have a fitted effect of over 50% in size; note: potency is the fitted concentration of half-maximal effect
Summary of the method: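 Nonlytic real-time viability readout: viable cells convert prosubstrate to NanoLuc substrate, giving luminescence proportional to live cell number. HEK293, 600 cells/well, compound added after 5 h, continuous culture at 37 C.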

[8] = A CellTox Green Cytotoxicity Assay to monitor cytotoxicity in HEK293 cells - 0 hour (AID 1224869); note: nearly all actives have a fitted effect of over 50% in size
Summary of the method: (§1)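 Seeding of HEK293 cells together with cytotoxicity dye preceded a 5 h incubation at 37 C/5% CO2. Test compounds in DMSO were then added and fluorescence monitored across 40 h.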

[9] = qHTS RealTime-Glo MT Cell Viability Assay in HepG2 cells - 40 hour (AID 1224870); note: nearly all actives have a fitted effect of over 50% in size; note: potency is the fitted concentration of half-maximal effect
Summary of the method: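 Real-time viability: cells seeded at 600 per well together with NanoLuc and cell-permeant prosubstrate, compounds added after 5 h incubation. Luminescence tracked at 0, 8, 16, 24, 32 and 40 h of exposure.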

[10] = A CellTox Green Cytotoxicity Assay to monitor cytotoxicity in HEK293 cells - 40 hour (AID 1224871); note: nearly all actives have a fitted effect of over 45% in size; note: potency is the fitted concentration of half-maximal effect
Summary of the method: as §1
% is set by controls: 0 for no effect and ±100 for the full control effect.

c1ccc2c(c1)ccc1ncccc12
inactive: Potency [1] | outcome [2] | Potency [3] | Potency [4] | activity change, positive = activation ([5]; at 92.4 µM (top of the series)) -5.44% | Potency [6] | Potency [7] | Potency [8] | Potency [9] | Potency [10]

CC(=O)[C@@]1(O)CC[C@H]2[C@@H]3C[C@H](C)C4=CC(=O)C=C[C@]4(C)[C@@]3(F)[C@@H](O)C[C@@]21C
inactive: Potency [1] | outcome [2] | Potency [3] | activity change, positive = activation ([5]; at 42.5 µM (top of the series)) -14.9% | activity change, positive = activation ([5]; at 92.4 µM (top of the series)) -31% | Potency [6] | Potency [8] | Potency [9]
19.5 µM (active) and inactive: Potency [7]

C=CCOC(=O)C(=C)C
inactive: Potency [1] | outcome [2] | Potency [3] | Potency [4] | activity change, positive = activation ([5]; at 92.4 µM (top of the series)) -1.6% and 1.74% | Potency [6] | Potency [7] | Potency [8] | Potency [9] | Potency [10]

O=C1CCc2ccccc2O1
inactive: Potency [1] | outcome [2] | Potency [3] | activity change, positive = activation ([5]; at 92.4 µM (top of the series)) -2.99% and -9.1% | Potency [6] | Potency [7] | Potency [8] | Potency [9] | Potency [10]

[O-]/[N+](=N\O)c1ccccc1
inactive: Potency [1] | outcome [2] | Potency [3] | Potency [4] | activity change, positive = activation ([5]; at 92.4 µM (top of the series)) 4.43% and 12.7% | Potency [6] | Potency [7] | Potency [8] | Potency [9] | Potency [10]

Cc1ccc(S(=O)(=O)NCl)cc1
inactive: Potency [1] | outcome [2] | Potency [3] | activity change, positive = activation ([5]; at 92.4 µM (top of the series)) 5.11% and 6.95% | Potency [6] | Potency [7] | Potency [8] | Potency [9] | Potency [10]

Cc1ccc([N+](=O)[O-])c(C)c1
4.5 µM (active) and inactive: Potency [1]
inactive: outcome [2] | Potency [3] | activity change, positive = activation ([5]; at 92.4 µM (top of the series)) 6.89% | Potency [6] | Potency [8] | Potency [9]
24.6 µM (active) and inactive: Potency [10]
38.9 µM (active) and inactive: Potency [7]

Cc1ccc(C(C)(C)C)c(O)c1
inactive: Potency [1] | outcome [2] | activity change, positive = activation ([5]; at 92.4 µM (top of the series)) -17.4% and -15.2% | Potency [6] | Potency [7] | Potency [8] | Potency [9]
active: Potency [3] 97.5 µM and 89.8 µM

COC(=O)C(C)Oc1ccc(Oc2ncc(C(F)(F)F)cc2Cl)cc1 (configuration not stated)
inactive: Potency [1] | outcome [2] | Potency [3] | activity change, positive = activation ([5]; at 92.4 µM (top of the series)) -47.3% and -26.9% | Potency [6] | Potency [7] | Potency [8] | Potency [9] | Potency [10]

CN1CCOCC1
inactive: Potency [1] | outcome [2] | Potency [3] | activity change, positive = activation ([5]; at 92.4 µM (top of the series)) -10.1% and 3.72% | Potency [6] | Potency [7] | Potency [8] | Potency [9] | Potency [10]

IC(I)I
inactive: Potency [1] | outcome [2] | Potency [3] | activity change, positive = activation ([5]; at 92.4 µM (top of the series)) 0.549% and 0.511% | Potency [7] | Potency [8] | Potency [10]
active: Potency [6] 38.8 µM and 38.9 µM | Potency [9] 21.8 µM and 4.9 µM

CC1=CC(C)(C)Nc2ccccc21
inactive: Potency [1] | outcome [2] | Potency [3] | activity change, positive = activation ([5]; at 92.4 µM (top of the series)) 1.56% and -18.3% | Potency [6] | Potency [7] | Potency [8] | Potency [9]

Cc1ccc2c(c1)C(=O)OC2=O
inactive: Potency [1] | outcome [2] | Potency [3] | Potency [6] | Potency [7] | Potency [8] | Potency [9]

FC(F)(F)C(Cl)Br (configuration not stated)
inactive: Potency [1] | outcome [2] | Potency [3] | activity change, positive = activation ([5]; at 42.5 µM (top of the series)) 6.22% | activity change, positive = activation ([5]; at 92.4 µM (top of the series)) 3.79% | Potency [6] | Potency [7] | Potency [8] | Potency [9]

OCCNCCO
inactive: Potency [1] | outcome [2] | Potency [3] | activity change, positive = activation ([5]; at 92.4 µM (top of the series)) -2.22% and 4.53% | Potency [6] | Potency [7] | Potency [8] | Potency [9] | Potency [10]

CC(=O)Oc1c(C)c(C)c2c(c1C)CC[C@@](C)(CCC[C@H](C)CCC[C@H](C)CCCC(C)C)O2
inactive: Potency [1] | outcome [2] | Potency [3] | activity change, positive = activation ([5]; at 42.5 µM (top of the series)) 0% | activity change, positive = activation ([5]; at 92.4 µM (top of the series)) 5.86% | Potency [6] | Potency [7] | Potency [8] | Potency [9] | Potency [10]

COCCOCCOCCO
inactive: Potency [1] | outcome [2] | Potency [3] | activity change, positive = activation ([5]; at 92.4 µM (top of the series)) 3.34% and 5.65% | Potency [6] | Potency [7] | Potency [8] | Potency [9]

CC(C)=CCO
inactive: Potency [1] | outcome [2] | Potency [3] | Potency [4] | activity change, positive = activation ([5]; at 92.4 µM (top of the series)) -0.501% | Potency [6] | Potency [7] | Potency [8] | Potency [9] | Potency [10]

C=CC(=O)OCCCC
inactive: Potency [1] | outcome [2] | Potency [3] | activity change, positive = activation ([5]; at 92.4 µM (top of the series)) 7.41% and 1.06% | Potency [6] | Potency [7] | Potency [8] | Potency [9] | Potency [10]

O=C(O)c1ccc(O)cc1
inactive: Potency [1] | outcome [2] | Potency [3] | activity change, positive = activation ([5]; at 92.4 µM (top of the series)) 9.49% | Potency [6] | Potency [7] | Potency [8] | Potency [9]

C=C1C[C@H]2[C@@H]3C=C(C)C4=CC(=O)CC[C@]4(C)[C@H]3CC[C@]2(C)[C@@]1(OC(C)=O)C(C)=O
inactive: Potency [1] | outcome [2] | Potency [3] | activity change, positive = activation ([5]; at 42.5 µM (top of the series)) -56.4% and -29.1% | Potency [6] | Potency [8] | Potency [9] | Potency [10]
